3T3 cytotox = cytotoxic compounds in NIH 3T3 cells; NIH 3T3 viability, CellTiter-Glo ATP luminescence, 48-72 h; Potency, µM (highest dose often 96.7 µM), hits mostly inhibitors; actives 4.3% (n = 94,000); AID 1345082; note: nearly all actives have a fitted effect of over 55% in size
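NIH 3T3 cells at 400 cells/well received 23 nL of compound by pintool and were incubated 48 or 72 h at 37 °C. Viability was read as ATP-coupled CellTiter-Glo luminescence.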
GPT2 inh = blocks human glutamate pyruvate transaminase 2; actives 0.25% (n = 100,000); Potency, µM (top dose mostly 57.7 µM), most hits filed as inhibitors; Q8TD30; Recombinant GPT2, coupled pyruvate oxidase/HRP Amplex Red fluorescence; note: nearly all actives have a fitted effect of over 60% in size
Target sequence (Q8TD30 whole entry, looked up): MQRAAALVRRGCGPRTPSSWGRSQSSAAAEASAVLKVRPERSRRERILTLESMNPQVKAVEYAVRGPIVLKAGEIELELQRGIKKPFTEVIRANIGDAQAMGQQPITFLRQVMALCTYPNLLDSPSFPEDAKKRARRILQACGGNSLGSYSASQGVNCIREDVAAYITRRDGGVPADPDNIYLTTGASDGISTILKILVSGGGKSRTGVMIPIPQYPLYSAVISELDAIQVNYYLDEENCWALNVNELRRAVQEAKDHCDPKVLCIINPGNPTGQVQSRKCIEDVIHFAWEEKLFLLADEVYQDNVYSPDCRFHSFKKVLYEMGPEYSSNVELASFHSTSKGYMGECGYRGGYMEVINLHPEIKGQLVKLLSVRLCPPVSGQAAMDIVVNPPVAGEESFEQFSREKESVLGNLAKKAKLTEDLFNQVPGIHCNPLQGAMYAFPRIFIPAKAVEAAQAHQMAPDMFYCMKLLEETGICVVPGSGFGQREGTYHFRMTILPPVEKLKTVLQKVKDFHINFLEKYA
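Inhibition is scored from Amplex Red fluorescence generated when pyruvate oxidase and HRP act on pyruvate released by GPT2. Reactions contain 10ng/uL enzyme, 250uM a-KG and 2mM L-alanine and run 30 min at room temperature.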
FLuc inh = Photinus pyralis luciferase inhibition | Potency, µM (top dose mostly 115 µM), hits mostly inhibitors | actives 2.5% (n = 76,000) | AID 1347043 | purified P. pyralis luciferase, luminescence, biochemical | P08659; note: nearly all actives have a fitted effect of over 65% in size
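Biochemical qHTS: compound (6-point titration) added to 10uM D-luciferin plus 10uM ATP in Tris acetate pH 7.5 buffer with Mg, Tween-20 and BSA, then purified enzyme at 10nM; light output imaged.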
hNpr1 antagonist = blocks ANP-stimulated signaling of human Npr1 receptor; P16066; HEK293 hNpr1 GloSensor cGMP, ANP-stimulated luminescence; Potency, µM (top dose mostly 46.3 µM), most hits filed as inhibitors; actives 1.6% (n = 76,000); calls by dose curve; note: nearly all actives have a fitted effect of over 60% in size
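HEK293 cells stably expressing human Npr1 and cGMP GloSensor pGS-40F, loaded 2 h with 2% GloSensor reagent, given compound 30 min at room temperature. Luminescence read before and 20 min after 0.1 nM hNppA.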
HEK cytotox = cytotoxic compounds in HEK 293 cells. Potency, µM (titrated, usually from 115 µM), actives largely listed as inhibitors. actives 6.6% (n = 94,000). AID 1345083. HEK 293 viability, ATP luminescence (CellTiter-Glo), 48-72 h; note: nearly all actives have a fitted effect of over 60% in size
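Luminescence from cellular ATP, measured with CellTiter-Glo, indicates HEK 293 viability. Cells plated at 250 cells/well are treated with compound for 48 or 72 hr at 37 degree Celsius before reagent addition.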
Numbers stand for hits; 0 = inactive; ? = inconclusive; - = no result shown; ! = not confirmed by another sample; [ ] = another dose, or the depositor's remark. In the library only some 10% were active in any assay of this set; here they are far more common. Unless noted, calls come from the whole dose curve; as a rule, active = well fitted curve in the direction sought with a large enough effect; inconclusive = small, poorly fitted or top-dose-only effect, or another doubt; inactive = no such curve, though single readings can be large; an effect the other way counts as inactive or inconclusive.

SMILES	3T3 cytotox	GPT2 inh	FLuc inh	hNpr1 antagonist	HEK cytotox
CC1=C[C@@H](CN2CCN(C)CC2)[C@H](C(C)C)C[C@H]1Cc1nnc(-c2ccc(N(C)C)cc2)o1	40µM	0	0	0	22µM
Cn1cccc1-c1noc(C2CCN(C(=O)c3cccc(C#N)c3)C2)n1 (centres undefined)	0	0	-	-	?
COc1ccccc1C(=O)Nc1cc(C2CC2)nn1-c1ccccc1	22.4µM	0	-	-	?
O=C(C[C@@H]1CCNC[C@@H]1Cc1cc(COc2ccccc2)on1)NC1CCCCC1	63µM	0	0	0	100µM
CC1(C)[C@H]2CC[C@@H](CN[S+](=O)([O-])c3ccccc3)[C@@H]1C2	?	0	0	0	79µM
CN1C[C@@H](NC(=O)CCC(=O)O)C[C@H]1c1nc(-c2ccc3ccccc3c2)no1	0	0	31.6µM	0	0
COCC(=O)NC1CCCN(Cc2ccc(-c3cc(C)cc(C)c3)cc2)C1 (centres undefined)	?	0	-	-	?
Cn1ncc2c(C(=O)Nc3cccc(C(F)(F)F)c3)cc(-c3ccccc3C(F)(F)F)nc21	28µM	-	-	-	22µM
Cn1nc(C(=O)N2CCCN(c3cc(-c4ccc(Cl)cc4)[nH]n3)CC2)c2ccccc21	?	?	0	0	40µM
COc1ccc(CN(C)Cc2csc(C)n2)cc1CN1CCCC1	0	0	0	0	0
O=C(c1ccc(Cl)nc1)N1CCC(C(=O)N2CCC(N3Cc4ccccc4C3=O)CC2)CC1	0	?	-	-	0
CCn1cc(C(=O)N2CCCC(C(=O)Nc3cccc(-c4cc5ccccc5[nH]4)c3)C2)cn1 (centres undefined)	?	0	?	0	40µM
Cc1ccc(CN2C(=O)COC[C@H]2C(=O)Nc2ccccc2F)cc1	0	0	-	-	0
COc1c(C)cnc(Cn2c(-c3ccccc3)nc(C)c(CCO)c2=O)c1C	45µM	0	0	0	?
COc1cccc(-c2cc(-c3ccncc3)c3cncn3c2)c1OC	?	0	0	0	89µM
O=[S+]([O-])(c1cccc(C(F)(F)F)c1)N1CCCN(c2ccnc3ccnn23)CC1	?	0	-	-	45µM
O=C(Cc1ccc(N(Cc2cccc(F)c2)C(=O)c2ccco2)cc1)Nc1ccccc1	35.5µM	0	0	0	44.7µM
O=C(NCCOc1ccccc1)c1nc2c(o1)CCN(Cc1cc(F)ccc1F)CC2	?	0	0	0	?
CC(=O)Nc1cccc(C(=O)NC2CCCN(c3cc(-c4ccc(Cl)cc4)[nH]n3)C2)c1 (centres undefined)	?	0	31.6µM	0	44.7µM
O=C(Cc1c[nH]c2ncc(-c3ccccc3)cc12)NC1CCOCC1	?	0	0	0	?
O=C(NCc1ccccn1)c1ccc2nnc(-c3ccc(F)cc3)n2c1	0	0	-	-	0
O=C(CCCc1ccccc1)N1CCC[C@H]1c1nc(-c2ccccc2)no1	?	0	0	0	?
O=C(NCCNC(=O)c1ccccc1Cl)c1ccc(-c2cccc(C(F)(F)F)c2)cc1	0	-	-	-	0
Cc1nc2cccnc2n1CC1CCCN(S(=O)(=O)c2ccc(C(F)(F)F)cc2)C1 (centres undefined)	0	0	0	0	?
CCN1c2cc(C(=O)Nc3ccc(Cl)c(Cl)c3)ccc2C(=O)N2CCCCCC21 (centres undefined)	45µM	0	0	0	?
SMILES	3T3 cytotox	GPT2 inh	FLuc inh	hNpr1 antagonist	HEK cytotox
O=C(NC1CC1)c1ccc2nnc(-c3cc(C(F)(F)F)cc(C(F)(F)F)c3)n2c1	?	0	-	-	?
Cc1ccc(-c2cccc(CN3CCCC3C(=O)NCc3ccc(F)cc3F)c2)cc1Cl (centres undefined)	?	-	-	-	45µM
Cc1cc(C)cc(-c2ccc(CN3CCCC3C(=O)NC3CCCC3)cc2)c1 (centres undefined)	22µM	0	-	-	28µM
CCc1noc(CC2CCOC3(CCN(S(=O)(=O)c4cc(F)ccc4C)CC3)C2)n1 (centres undefined)	?	0	0	?	?
Cc1cc(F)ccc1-c1[nH]nc2ncc(-c3ccsc3)nc12	20µM	0	0	0	?
CNC(=O)c1cc(C2CC2)nc2c1c(C1CCN([S+](=O)([O-])c3ccc(NC(C)=O)cc3)CC1)nn2C	0	-	-	-	?
COc1ccccc1-c1ccc(CN2CCCCC2C(=O)NCC(F)F)cc1 (centres undefined)	45µM!	-	-	-	?
Cc1ccc(-c2ncc(C(=O)NCCN(C)C3CCCCC3)c(-c3ccncc3)n2)cc1	25µM	0	0	0	20µM
CC(=O)N1Cc2ccccc2CC2(CCN(Cc3ccncc3)C2)C1 (centres undefined)	0	0	-	-	0
Cc1cccc(S(=O)(=O)N2CCc3c(C(=O)NCCN4CCCCC4)cccc32)c1	?	?	0	0	?
Cc1onc(-c2ccccc2Cl)c1-c1nc(C2CCOC2)no1 (centres undefined)	0	0	0	0	0
COc1ccccc1-c1ccc(CN2CCCCC2C(=O)N2CCOCC2)cc1 (centres undefined)	0	0	-	-	?
O=C(c1ccccn1)N1CCC2(CC1)NC(=O)N(Cc1cccc(Cl)c1)C2=O	0	0	0	0	0
O=C1[C@@H]2C[C@@H](CN2CC2CC2)Oc2ccccc2N1Cc1ccc(OC(F)(F)F)cc1	40µM	0	0	?	56µM
Cn1ncc2c(C(=O)NCCc3ccc(Cl)cc3)cc(-c3cccnc3)nc21	?	0	-	-	32µM
COc1ccccc1-c1[nH]nc2ncc(-c3cccc(O)c3)nc12	?	0	0	0	40µM
CCC(C)NC(=O)C1CCN(Cc2ccccc2-c2ccccc2F)CC1 (centres undefined)	?	-	-	-	0
Cc1nc2cnccn2c1C(=O)NCC(F)(F)F	0	-	-	-	0
O=C(NCc1ccc(C(F)(F)F)cc1)C1CCCN(Cc2cccc(-c3cccs3)c2)C1 (centres undefined)	11µM	0	-	-	?
COc1cccc(Nc2ncc3c(n2)C(C)(C(=O)NC2CCOCC2)CC3)c1 (centres undefined)	40µM	0	0	0	89µM
O=C1NC2(CN(Cc3ccc(F)cc3)C2)Oc2ccccc21	?	0	0	0	?
O=c1c2nc(-c3ccccc3C(F)(F)F)ccc2ncn1C1CC1	?	0	0	0	0
O=C1c2cnc(-c3ccccc3)nc2OCCN1c1cccc(C(F)(F)F)c1	?	0	?	?	?
CN(C)C(=O)c1ccc(-c2ccc(N3CCCCCC3)nc2)cc1	?	0	17.8µM	0	31.6µM
O=C(Cc1cccc(Cl)c1)NC1CCN(C(=O)c2ccc(-c3cccs3)cc2)CC1	?	0	-	-	?
SMILES	3T3 cytotox	GPT2 inh	FLuc inh	hNpr1 antagonist	HEK cytotox
CC(C)(N)C(=O)N1CCCC(N2CCN(c3cccc(Cl)c3)CC2)C1 (centres undefined)	?	0	0	0	?
CC(C)c1ccc(S(=O)(=O)N2CCCC2c2nncn2C2CCCC2)cc1 (centres undefined)	0	0	-	-	0
CCn1ncc(CN2C[C@@H](COCC3CC3)[C@H](c3ccccn3)C2)c1C	0	0	0	0	?
Cc1ccc(CN2CC(Oc3ccccc3C(=O)N3CCOCC3)C2)cc1C	?	0	0	0	44.7µM
CN(C)c1cccc(C(=O)NC2CCN(c3cc(-c4ccccc4)[nH]n3)CC2)c1	?	0	40µM	0	?
CN(C(=O)c1ccc2nc(-c3ccc(F)cc3)cn2c1)C1CCOCC1	0	0[11.5 µM]	31.6µM	0	?
